# Measured values from PubChem BioAssay AID1851 (National Center for Advancing Translational Sciences (NCATS), 2009).
# Out of some 16,000 compounds screened, about 4,000 (25%) were called active. Another 26% or so got no clear call; they are omitted. These entries were drawn from the full list. Values without a mark were called inactive. Calls come from the whole dose curve; as a rule, active = well fitted curve in the direction sought with a large enough effect; inconclusive = small, poorly fitted or top-dose-only effect, or effect the other way; inactive = no such curve, though single readings can be large or run the other way.
# Molecular target: Cytochrome P450 2C9 (Homo sapiens) (UniProt P11712)
# Sequence (P11712 whole entry, looked up): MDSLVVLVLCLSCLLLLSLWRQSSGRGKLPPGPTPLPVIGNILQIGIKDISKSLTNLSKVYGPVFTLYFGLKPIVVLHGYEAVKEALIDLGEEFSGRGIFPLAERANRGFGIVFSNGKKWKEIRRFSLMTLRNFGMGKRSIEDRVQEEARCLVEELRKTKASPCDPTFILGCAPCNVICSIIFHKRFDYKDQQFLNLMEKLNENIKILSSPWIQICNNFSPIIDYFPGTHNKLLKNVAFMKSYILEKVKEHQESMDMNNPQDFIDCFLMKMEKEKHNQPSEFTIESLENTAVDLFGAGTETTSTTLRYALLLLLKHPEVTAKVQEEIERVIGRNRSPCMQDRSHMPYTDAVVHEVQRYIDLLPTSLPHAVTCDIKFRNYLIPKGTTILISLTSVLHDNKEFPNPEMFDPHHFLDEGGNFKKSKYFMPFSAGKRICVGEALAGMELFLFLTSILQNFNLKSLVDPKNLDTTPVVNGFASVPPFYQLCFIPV
# Test: Cytochrome panel assay with activity outcomes
# Settings: recombinant CYP, pro-luciferin dealkylation, luminescence, p450-cyp2c9; series mostly up to 57.1 µM; activity, negative = inhibition: at the top concentration
# % is set by controls: 0 for no effect and ±100 for the full control effect.
Structure (SMILES),"activity, negative = inhibition",AC50
O=C1COC(c2ccccc2O)=NN1CCCN1CCCC1,2.77% [at 11.4 µM],–
NC[C@](O)(CS(=O)(=O)O)c1ccc(Cl)cc1,11.2%,–
O=c1c(-c2cc(F)cc(F)c2)nc2cncnc2n1Cc1ccccc1Cl,–,3.98 µM (active)
C/C(CCN1CCCCc2nc(C)c(C)cc21)=N\O[C@@H](C)CN1CCCCc2nc(C)c(C)cc21,7.62% [at 11.4 µM],–
COC(=O)N1CCC2(CC1)CCN(c1ccccc1)CC2,-2.09%,–
C[C@@H](C(=O)NCc1ccccn1)[C@H]1C[C@]1(C)[C@H](NC(=O)OCc1ccccc1)c1ccccc1,–,10 µM (active)
O=S1(=O)C=C(Oc2ccc3ccccc3c2)c2ccccc21,–,3.98 µM (active)
C=CCC(NCc1ccco1)c1ccc(OC)cc1 (stereo not given),-46.1%,–
Oc1ccc(-c2[nH]ncc2-c2ccc(Cl)cc2)c(O)c1,–,0.794 µM (active)
CC(C(=O)Nc1ccccc1Sc1ccccc1)N(c1ccccc1)S(C)(=O)=O (stereo not given),–,4.47 µM (active)
COc1ccc2[nH]cc(CCNc3ncncc3-c3cccc(NS(C)(=O)=O)c3)c2c1,–,0.398 µM (active)
COc1ccc(C)cc1NC(=O)CCC(=O)Nc1nnc(C(F)(F)F)s1,–,1.26 µM (active)
Cc1ccc(C(=O)O/N=C\c2ccc(N3CCCCC3)c([N+](=O)[O-])c2)cc1,–,2.24 µM (active)
CN[C@@H]1[C@H](O[C@H]2[C@@H](O[C@@H]3[C@@H](O)[C@@H](O)[C@@H](N=C(N)N)[C@@H](O)[C@@H]3N=C(N)N)O[C@@H](C)[C@]2(O)CO)O[C@H](CO)[C@@H](O)[C@@H]1O,4.16% [at 25.6 µM],–
CCOC(=O)c1c(-c2ccccc2)cn2ccccc12,–,3.55 µM (active)
COc1ccc(/C=C(/C#N)C(=O)Nc2cc(C)ccc2C)cc1C(=O)O,6.97%,–
O=c1ccn(-c2cccc(C(F)(F)F)c2)nc1-c1ccn(-c2ccccc2F)n1,–,10 µM (active)
C[C@@](Cc1ccc(O)c(O)c1)(NN)C(=O)O,-12.5%,–
CCOc1ccc(CC(=O)C2C(=O)CCCC2=O)cc1OCC,–,7.08 µM (active)
O=C(NCCc1ccc(Cl)cc1)C1CCN(S(=O)(=O)N2CCC3(CC2)OCCO3)CC1,–,7.08 µM (active)

Structure (SMILES),"activity, negative = inhibition",AC50
O=C(O)c1ccc(Oc2nc3ccccc3s2)cc1,-27% [at 11.4 µM],–
O=S(=O)(c1ccccc1)c1cnc(-c2cccnc2)nc1-c1ccc(Cl)cc1Cl,–,10 µM (active)
CCC(C)NC(=O)c1cnn2c(C)c3c(nc12)CCCC3 (stereo not given),-19.6%,–
CCOc1ccc(C(=O)Nc2cccc(-c3cc4ccccc4oc3=O)c2)cc1[N+](=O)[O-],–,1.41 µM (active)
CCCc1c(-c2ccc(O)cc2)nn(-c2ccc(O)cc2)c1-c1ccc(O)cc1,19.1%,–
O=C(O)c1cc(-c2ccncc2)nc2ccccc12,-29.2% [at 11.4 µM],–
O=C(Nc1c(C(=O)N2CCCCC2)cnn1-c1ccccc1)c1ccco1,-26.3%,–
CC(C)=CCC/C(C)=C/CO/N=C1/C[C@@H](O)[C@@H](O)[C@@H]2[C@@H]3C(=O)N(Cc4ccc5c(c4)OCO5)C(=O)[C@H]3CC[C@@H]12,-23.6% [at 11.4 µM],–
CCOc1ccccc1NC(=O)CSc1nnc(-c2cnccn2)n1C,-16%,–
Cc1ccccc1Cn1c(Cc2ccccc2)nc2ccccc21,–,5.01 µM (active)
c1nc(NC2CCNCC2)c2cc(-c3ccoc3)ccc2n1,-8.97% [at 2.29 µM],–
COC(=O)c1ccccc1NC(=O)CSc1nnc(C(CO)NC(=O)c2ccccc2Cl)n1C (stereo not given),-28.2%,–
CN(C)c1ccc(-c2cc(NCc3ccccc3)ncn2)cc1,-5.31% [at 2.29 µM],–
O=C(N/N=C\c1cn(-c2ccccc2)nc1-c1ccccc1)c1ccc(Br)o1,–,1.58 µM (active)
Nc1c(OCC(=O)O)ccc2cc(S(=O)(=O)O)ccc12,-7.12% [at 11.4 µM],–
COCCNc1nc(-c2ccccc2C(F)(F)F)nc2ccccc12,-9.26% [at 2.29 µM],–
O=C(NCCc1ccccc1)C(=O)NCC1(c2ccccc2)CCCC1,-15.3%,–
Cc1ccc(N(CCC#N)C(=O)CSc2ccc3c(c2)OCCO3)cc1,–,5.01 µM (active)
C=CC[C@@H]1C=C[C@H](O/N=C(\C)CCN2CCCc3nc(C)c(C)cc32)[C@H](CO)O1,3.93% [at 11.4 µM],–
CC1(C)CC(NCc2ccc3c(c2)OCO3)CCO1 (stereo not given),5.26%,–

Structure (SMILES),"activity, negative = inhibition",AC50
CO[C@H]1COC(=O)[C@H](Cc2ccccc2)NC(=O)C/C=C\[C@@H](C)[C@H](OC)COC(=O)C/C=C\[C@@H]1C,2.05% [at 11.4 µM],–
CN1CCN(c2ccc([N+](=O)[O-])cc2C(=O)N2CCOCC2)CC1,14.2%,–
Cc1cc(C(=O)OC2CCOC2=O)c2ccccc2n1 (stereo not given),0.804%,–
COC(=O)C(NC(=O)c1ccc(F)cc1)(Nc1ncc(S(=O)(=O)c2ccc([N+](=O)[O-])cc2)s1)C(F)(F)F (stereo not given),–,3.55 µM (active)
Cc1ccc(CONC(=O)/N=C/N(C)C)cc1,–,inactive
CCOC(=O)C1=C(C)NC(=O)NC1c1ccoc1 (stereo not given),–,12.6 µM (active)
O=C1c2ccccc2C(=O)N1CCCSc1ccccc1,-22.7% [at 11.4 µM],–
Cc1noc(C)c1C(=O)N1CCC2(CCN(Cc3cc(C(F)(F)F)cc(C(F)(F)F)c3)CC2)CC1,-4.95%,–
Cc1ccc(S(=O)(=O)N(Cc2ccccc2)c2ccccc2C(=O)NCc2ccco2)cc1,–,0.0398 µM (active)
C#CCn1c(=O)c2c(ncn2C)n(C)c1=O,3.22%,–
COc1ccccc1CNc1ncncc1-c1ccccc1C,11.7% [at 2.29 µM],–
CCOC(=O)c1cc2c(=O)n3ccccc3nc2n(CCCOC)c1=NC(=O)C(C)(C)C,–,1.58 µM (active)
CN1CCN(c2ncnc3ccc(-c4ccc(C(=O)N(C)C)cc4)cc23)CC1,17.4% [at 2.29 µM],–
Cc1cc(C(=O)CSc2nnc(N)s2)c(C)n1CCc1ccc(F)cc1,–,1.12 µM (active)
CCOC(=O)c1cn(-c2nc(-c3ccc(Cl)cc3)cs2)c2c(F)c(N3CC(C)OC(C)C3)c(F)cc2c1=O (stereo not given),-40.2%,–
CC(=O)[C@@H]1CC[C@@H]2[C@@H]3C[C@H](C)C4=CC(=O)CC[C@@]4(C)[C@H]3[C@H](O)C[C@]21C,–,0.398 µM (active)
CC(=O)OC1CCC(OC(C)=O)c2c1n([O-])c(C)c(C)[n+]2=O (stereo not given),-6.01%,–
CN(C)C(=O)c1ccc(-c2nccc(Nc3ccc(F)cc3)n2)cc1,-2.83% [at 2.29 µM],–
CCOc1cc(/C=C2\C(=O)N(Cc3ccc(C)cc3)C(C)=C2C(=O)OC)ccc1O,–,1.41 µM (active)
CN(C)S(=O)(=O)c1nc(Cl)c2[nH]cnc2n1,1.52% [at 11.4 µM],–
